Laboratory results taken from PubChem BioAssay (NCI).
The panel holds about 83,000 compounds, 20% with a hit somewhere; the sample as a whole holds those more often.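 Note: values are percent growth. 100 is the growth of untreated cells, values between 100 and 0 indicate rising inhibition; between -100 and 0 indicates cell death.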 Activity calls are given as the source filed them. Rule for the calls: active = growth percent below 10; inactive = the rest.

Tested on: SW-620 colon
Experiment: NCI-60 one-dose screen, 48 h (100 = growth as untreated, 0 = no growth, -100 = all killed)
Conditions: 10 µM unless noted

Row | SMILES | growth
1 | OCC1OC(n2ccc3c2ncn2ncnc32)C(O)C1O (configuration not stated) | 26.2% (inactive)
2 | Nc1cc(N)ncn1 | 104% (inactive)
3 | CCC(/C=C\C(C)=O)CC | 99% (inactive)
4 | Cc1[nH]c(=S)[nH]c(=O)c1C | 109% (inactive)
5 | CC(C)Sc1ncnc2nc[nH]c12 | 108% (inactive)
6 | CC(C)N(CCCC#N)C(C)C | 99.2% (inactive)
7 | C=C1C(=O)C2CCN1CC2 | 67.2% (inactive)
8 | CCC12OC(COc3ccccc3)CN1CCN2c1ccccc1 (configuration not stated) | 103% [100 µM] (inactive)
9 | CCCCOC(=O)c1ccccc1O | 101% (inactive)
10 | CC1CC(C)S(=O)(=O)C1 (configuration not stated) | 108% (inactive)
11 | C=CC1=NC(C)(C)CC(C)O1 (configuration not stated) | 104% (inactive)
12 | CN(C)c1ncnc2c1cnn2C | 98.7% (inactive)
13 | COc1cc(OC)c(NC(=O)C(Sc2nc(C)cc(C)c2C#N)c2ccccc2)cc1Cl (configuration not stated) | 107% (inactive)
14 | CC(=O)NCNC(C)=O | 107% (inactive)
15 | CCCCNC(=O)c1ccc(OCC)cc1 | 97.9% (inactive)
16 | Nc1ccc(F)c(Cl)c1F | 104% (inactive)
17 | C=C(OC(C)=O)c1ccccc1 | 97.4% (inactive)
18 | C/C=C/C1OCC(CC)C(CCC)O1 (configuration not stated) | 105% (inactive)
19 | COc1ccc(C2CC(c3ccccc3)=Nc3ccccc3S2)cc1 (configuration not stated) | 98.4% (inactive)

Row | SMILES | growth
20 | Clc1cccc(Cl)c1C1CSc2ccccc2N=C1c1ccccc1 (configuration not stated) | 3.48% (active)
21 | COC1CC(OC(=O)c2ccc([N+](=O)[O-])cc2)C(COC(=O)c2ccc([N+](=O)[O-])cc2)O1 (configuration not stated) | 99.7% (inactive)
22 | CC(=O)NC(CCC(=O)c1ccccc1)C(=O)O (configuration not stated) | 100% (inactive)
23 | ClCc1cccc2c(CCl)cccc12 | 70.8% (inactive)
24 | CCCCCCCCCCCCCCCCCC(=O)NCCNC(=O)CCCCCCCCCCCCCCCCC | 102% (inactive)
25 | O=C(CCCl)OCCOc1ccccc1 | 107% (inactive)
26 | O=C(O)CC1=CCCCC1 | 98.2% (inactive)
27 | c1cc(CNCCNCc2ccncc2)ccn1 | 105% (inactive)
28 | O=C1CSc2ccccc2N1 | 99.2% (inactive)
29 | CC(C)OCC(CCl)OC(=O)Nc1ccccc1 (configuration not stated) | 112% (inactive)
30 | COCC(N)=O | 99.7% (inactive)
31 | Nc1cc(F)ccc1[N+](=O)[O-] | 104% (inactive)
32 | CC(C)=CCC[C@@H](C)[C@H]1CC[C@@]2(C)C3=C(CC[C@]12C)[C@@]1(C)CC[C@H](O)C(C)(C)[C@@H]1CC3 | 99.9% (inactive)
33 | BrCc1cccc(C[P+](c2ccccc2)(c2ccccc2)c2ccccc2)c1 | 25.4% (inactive)
34 | COc1ccc(/C=N/NC(=O)COCC(=O)N/N=C/c2ccc(OC)cc2)cc1 | 108% (inactive)
35 | CCOC(=O)CSCCC#N | 100% (inactive)
36 | Cc1cccc2ccccc12 | 102% (inactive)
37 | CCC(=O)C1C(=O)c2ccccc2C1=O | 113% (inactive)
